Compounds without any hit were thinned out: in the full panel of roughly 83,000, 20% have a hit.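 Plates (96-well) were seeded with cells, treated with compound at one concentration, and incubated for 48 hours before percent growth was determined.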 Unmarked numbers belong to inactive results. Activity calls are given as the source filed them. How the source made its calls: active means growth percent below 10; inactive means the rest.
How the values were obtained:
Test in all cases: NCI-60 one-dose screen, 48 h (100 = growth as untreated, 0 = no growth, -100 = all killed)
Details in all cases: 10 µM unless noted
SK-MEL-2 melanoma = tested on: SK-MEL-2 melanoma
EKVX NSCLC = tested on: EKVX NSCLC
SN12C renal = tested on: SN12C renal
UO-31 renal = tested on: UO-31 renal
TK-10 renal = tested on: TK-10 renal
ACHN renal = tested on: ACHN renal
CAKI-1 renal = tested on: CAKI-1 renal
A498 renal = tested on: A498 renal
CCRF-CEM leukemia = tested on: CCRF-CEM leukemia
MOLT-4 leukemia = tested on: MOLT-4 leukemia

Row | SMILES | growth (SK-MEL-2 melanoma) | growth (EKVX NSCLC) | growth (SN12C renal) | growth (UO-31 renal) | growth (TK-10 renal) | growth (ACHN renal) | growth (CAKI-1 renal) | growth (A498 renal) | growth (CCRF-CEM leukemia) | growth (MOLT-4 leukemia)
1 | CCn1cc2c(cc1=O)-c1nc3ccccc3c3ccnc(c13)C2=O | 62.3% | 87.8% | 16.5% | 42.5% | 86.1% | 10.1% | 60% | 81.7% | 104% | 80.6%
2 | CSc1ncnc2c1ncn2C1CCCO1 (stereo not given) | 99.3% | 95.6% | 99.1% | 92.1% | 106% | 99% | 79.1% | 146% | 109% | 106%
3 | Cc1ccc(-c2nc(/C=N/Nc3cc(C)nc4ccc(Br)cc34)c(C)o2)cc1 | 95.8% | 2.6% (active) | -83.4% (active) | -98% (active) | -17.5% (active) | -85.1% (active) | -71.5% (active) | 86.6% | -42.1% (active) | -34.7% (active)
4 | Cc1cc2cc3cc(C)c(N(C)C)cc3nc2cc1N(C)C | -31.8% (active) | 34.6% | 15.3% | 59.1% | -14.6% (active) | 39.1% | 43.7% | 52.8% | 17.3% | 29.1%
5 | Cc1ccc(/C=C2\Oc3cc(OCC(=O)c4ccc(Cl)cc4)ccc3C2=O)cc1 | 79.2% | 107% | 116% | 73.6% | 130% | 95.2% | 101% | 113% | 176% | 102%
6 | C[C@H](CCC(=O)O)[C@H]1CC[C@H]2[C@@H]3CC[C@@H]4/C(=C\c5ccco5)C(=O)/C(=C\c5ccco5)C[C@]4(C)[C@H]3CC[C@]12C | 73.2% | 79.1% | 56.3% | 49.6% | 109% | 46.6% | 55.6% | 115% | 0.613% (active) | 0.809% (active)
7 | Cn1c(=O)c2c(ncn2CC[N+](C)(C)C)n(C)c1=O | 99.7% | 94.6% | 103% | 91.7% | 91.8% | 110% | 102% | 115% | 109% | 104%
8 | CCCCNP1(NCCCC)=NP(NCCCC)(NCCCC)=NP(NCCCC)(NCCCC)=NP(NCCCC)(NCCCC)=N1 | -23.1% (active) | -17.2% (active) | 20.1% | 37.6% | 13.6% | 33.9% | 64.4% | 4.56% (active) | -16.8% (active) | -38.5% (active)
9 | COc1ccc(C(=O)/C=C/c2cc3ccccc3[nH]c2=O)cc1 | 55.1% | 79% | 45% | 24.9% | 24.7% | 57.9% | 42.8% | 47.4% | 19.5% | 32.5%
10 | COC(=O)[C@@H]1CC[C@]2(C)[C@H](CC[C@@H]3O[C@@]32C)[C@@]1(C)CC(=O)c1ccoc1 | 78.2% | 105% | 92.7% | 97% | 84% | 105% | 106% | 88.6% | 102% | 94.8%
11 | CN1CCOCCOCCOc2ccccc2NC(=O)c2nc(cnc2N)-c2ccc(cc2)S1(=O)=O | 49.8% | 80.4% | 64.7% | 42.1% | 43.7% | 8.87% (active) | 53.7% | 29.3% | 2.07% (active) | 0.82% (active)
12 | COc1ccc(-c2c3c(nc4n[nH]c(-c5ccc(Cl)cc5)c24)-c2ccccc2C(=O)C3=O)cc1 | -49.8% (active) | 59% | 12% | 0.604% (active) | -28.7% (active) | 10.7% | 47.1% | 53.8% | -6.2% (active) | 0.0593% (active)
13 | C/C(=C(/c1ccc(O)cc1)c1ccc(OCCN(C)C)cc1)c1ccccc1 | 92.3% | 83.6% | 84% | 65% | 81.5% | 89.2% | 84.9% | 102% | 94.3% | 32.8%
14 | CCNS(=O)(=O)c1ncnc2nc[nH]c12 | 109% | 104% | 112% | 85.8% | 122% | 119% | 94.9% | 110% | 91.1% | 122%
15 | CC[n+]1ccc2c(c1)C(=O)c1nccc3c1c-2nc1ccccc13 | -34% (active) | 11.2% | -75% (active) | 15.1% | 18.7% | 6.37% (active) | 24.7% | -9.88% (active) | 0.574% (active) | -30% (active)
16 | Cc1cc(-c2nc3ccccc3s2)ccc1NC(=O)COc1ccc(Cl)cc1 | 104% | 78.9% | 88.3% | 69% | 53.7% | 95.5% | 84.5% | 106% | 106% | 94.5%
17 | O=C1/C(=C/c2ccc(Cl)c(Cl)c2)CN(C(=O)CCN2CCC(=NO)CC2)C/C1=C\c1ccc(Cl)c(Cl)c1 | -86.9% (active) | -85.1% (active) | -97.3% (active) | -95.7% (active) | -88.9% (active) | -98.4% (active) | -92.1% (active) | -92% (active) | -28.2% (active) | -21.7% (active)
18 | O=c1ccc2cc3ccccc3cc2[nH]1 | 97.5% | 28.1% | 94.4% | 76.4% | 119% | 108% | 78.4% | 97.9% | -72.7% (active) | 87.3%
19 | Cc1[nH]n(-c2ccccc2)c2nc3nncc3c(-c3ccc(Cl)cc3)c12 | 123% | 97% | 93.1% | 96.6% | 112% | 104% | 90.3% | 102% | 89.7% | 101%
20 | O=C(CN1CCN(c2cc3c(cc2F)c(=O)c(C(=O)N/N=C/c2ccccc2)cn3C2CC2)CC1)N/N=C\c1ccccc1 | 86.1% | 66.6% | 65.7% | 53.3% | 89.1% | 72% | 78.1% | 78.7% | 60.9% | 42.7%
21 | Cc1nc2nc(N)nc(N)c2nc1C | 86.5% | 97.9% | 93.1% | 78.6% | 95.4% | 96.3% | 92.3% | 100% | 98.5% | 118%
22 | CSc1ccc(N=C=C(c2ccccc2)c2ccccc2)cc1 | 93.5% | 96.6% | 81.7% | 83.5% | 99.6% | 92.9% | 96.9% | 81.8% | 1.03% (active) | 34.7%
23 | COc1ccc(-c2cc(NC(=O)Nc3ccc(O)cc3)no2)cc1 | 102% | 77.2% | 74.8% | 41.9% | 96.9% | 55.4% | 31.2% | 30.9% | 31% | 19.2%
24 | CCCCCCCCCCCCCC1=NCCN1CCO | 114% | 112% | 69.2% | 54.5% | 123% | 78.1% | 90.7% | 108% | 7.19% (active) | -1.68% (active)
25 | CC/C=C\C[C@H](O)C/C=C1/C(=O)C=C[C@@H]1C/C=C\CCCC(N)=O | 13.9% | 23.6% | -4.37% (active) | -70.8% (active) | -13% (active) | -82.2% (active) | 11.3% | 54.6% | -4.33% (active) | -13% (active)
26 | COc1ccc(-c2cn3c(ccc4ccccc43)n2)cc1 | 109% | 72.1% | 89.9% | 56.1% | 126% | 81.3% | 92.7% | 116% | 99.2% | 113%
27 | O=C(O)c1cccc2c1-c1ccccc1C2=O | 98.4% | 90.3% | 84.2% | 94.3% | 91.1% | 94.4% | 65.1% | 96.1% | 84.2% | 99.4%

Reference: PubChem BioAssay (NCI)
